In all, about 85,000 compounds went through this assay and about 440 (0.52%) showed an effect of 50% or more. For the sample, strong results were picked, then their nearest neighbours and some compounds at random.
Assay: In vitro enzyme assay to detect hydrolysis of chlorophenol red-beta-D-[…] directly proportional to the number of Toxoplasma stably expressing beta-galactosidase
Assay type: functional, organism-based, Toxoplasma gondii
Parameters: scale not given: in the data most compounds retested in dose-response had high values

| SMILES | Percent Effect (50 µM) | Percent Effect (10 µM) |
| --- | --- | --- |
| COCCNc1nnc(SCc2ccc(Br)cn2)s1 | 98.42% |  |
| CCOC(CNC(=O)c1ccnn1C)c1ccccc1 (configuration not stated) | -0.4622% |  |
| O=c1[nH]cccc1-c1nccc(C2(c3ccccc3Cl)CCNCC2)n1 |  | 22.57% |
| Cn1cc(CN2CC(C(=O)Nc3ccccc3)C3(CCOCC3)C2)cn1.O=C(O)C(F)(F)F (configuration not stated) |  | -1.627% |
| Cn1nc(CC#N)c2ccccc21 | -11.92% |  |
| CN(C1CCCCC1)S(=O)(=O)NC1CCCCNC1=O (configuration not stated) | -10.23% |  |
| NCC(=O)Nc1cc(C(F)(F)F)c[nH]c1=O | -2.166% |  |
| CCN(Cc1nonc1C)C(=O)c1ccc(Br)o1 |  | -1.469% |
| c1cncc(CCNCc2cccc3c2OCCO3)c1 | -5.823% |  |
| O=C1CCCN1CCCNS(=O)(=O)c1ccc(Br)s1 | -1.058% |  |
| COC(=O)c1cnc(F)cn1 | 53.27% |  |
| O=C(CCCc1cn[nH]c1)N1CCS(=O)(=O)CC1 | -1.399% |  |
| O=C(CN1CCNCC1)c1ccccc1Cl | -6.338% |  |
| NC(=O)C[C@@H](N)c1ccccc1Cl | 50.18% |  |
| Cc1ccccc1NC(=O)CCN1CCN(C)CC1 | -26.18% |  |
| CN(CCC#N)C(CCO)c1ccccc1 (configuration not stated) | 25.8% |  |
| CCn1nc(C)c(NC(=O)c2cc(NC(=O)C(C)C)n(C)n2)c1C |  | 1.116% |
| COC(=O)CCN1CCNC(=O)C1c1cccs1 (configuration not stated) | -1.577% |  |
| NC(=O)COC(=O)c1cc(Cl)cc(C(F)(F)F)c1 | -16.81% |  |
| CCC(C)(O)CCN (configuration not stated) | 17.18% |  |
| COCCn1cncc1CO | 5.728% |  |

| SMILES | Percent Effect (50 µM) | Percent Effect (10 µM) |
| --- | --- | --- |
| COc1ccc(CS(=O)(=O)CC(=O)NCC2CC2)cc1F |  | 4.977% |
| COc1ccc2[nH]c(N3CCOCC3)nc2c1 | 4.618% |  |
| NC1CCCN(Cc2ccccc2)C1=O (configuration not stated) | 3.99% |  |
| CCCS(=O)(=O)N1CCC(CC(=O)NC)CC1 | -1.732% |  |
| COc1cccc(N2CCC(CNCc3cccc(C#N)c3)C2)c1 (configuration not stated) |  | -3.388% |
| Cc1ccc(C(=O)Nc2c(C(=O)N(C)C)nn(C)c2C)cc1C |  | 61.35% |
| Cc1noc(C)c1CCCNC(=O)Nc1ccc2c(c1)CC(=O)N2 |  | -25.73% |
| COc1ncccc1CNC(=O)NC1CCS(=O)(=O)C1 (configuration not stated) | -1.32% |  |
| C[C@@H]1CN(C2CCN(c3ccccc3F)CC2)CC[C@]1(C)O |  | 72.85% |
| Cc1cc(CN)nc(N2CCCC2)n1 | -18.34% |  |
| COCCNC(=O)c1cc2cc(C)ccc2n1C | 2.035% |  |
| COc1ccc(NC(=O)CN)cc1Cl | 1.653% |  |
| Cc1cc(C)n(CCC(=O)NC2C=CS(=O)(=O)C2)n1 (configuration not stated) | -3.643% |  |
| CCN1CCCC1CNC(=O)c1cccc(OC)c1 (configuration not stated) | 4.98% |  |
| CCC1=NC(SCC(=O)c2ccc(OC)cc2)c2cc(CC)sc2N1 (configuration not stated) |  | 50.44% |
| CC(C)(C)OC(=O)NCCCOC1CCNCC1 | 10.6% |  |
| CCCc1cc(=O)[nH]c(-n2nc(C3CC3)cc2N)n1 |  | 94.33% |
| Cc1cc(C(=O)Nc2cnn(CC(F)(F)F)c2)nc(N(C)C)n1 |  | 54.34% |
| CNc1cc(OC)ccn1 | -16.02% |  |
| CC(CO)N(C)C(=O)c1cccc2cc[nH]c12 (configuration not stated) | 3.789% |  |
| COc1cccc(NC(=O)C(C)Sc2nnnn2C)c1 (configuration not stated) | -3.512% |  |

| SMILES | Percent Effect (50 µM) | Percent Effect (10 µM) |
| --- | --- | --- |
| Cc1c(NC(=O)c2cccc(Br)c2)c(C(=O)N(C)C)nn1C |  | 13.13% |
| O=C(CC1CCCC1)NCCc1noc(CO)n1 | 66.39% |  |
| Cc1cc(NCCO)nc(N2CCC(Cc3ccccc3)CC2)c1C#N.O=C(O)C(=O)O |  | 62.98% |
| NCCOCC1CCCO1 (configuration not stated) | -7.088% |  |
| O=C(COc1ccccc1)NCCn1ccnc1 | -5.476% |  |
| COc1ccc(F)c(-c2cc(NCCO)nc(N)n2)c1 |  | 0.663% |
| CCn1nc(C)c2nc(C)nc(NCCc3ccccc3)c21 |  | 19.6% |
| NCc1cccc(CN2CCCC2)c1 | 60.68% |  |
| CC(C)CC1NCCCNC1=O (configuration not stated) | 0.1576% |  |
| CCn1cc(CN(C)S(=O)(=O)c2ccc(C)c(C)c2)cn1 |  | 6.128% |
| CCC(N)(CC)CNS(=O)(=O)c1ccc2c(c1)CCO2 | -2.355% |  |
| COc1ccc(NC(=O)c2cncc(C)c2)cc1CO | -7.73% |  |
| CNc1cccc2cccnc12 | -1.4% |  |
| CNC(=O)CN(C)C(=O)Cc1c[nH]c2ccccc12 | 2.87% |  |
| Cc1nc(N2CCN(C(=O)c3ccccc3)CC2)c2c(n1)c(C)nn2C |  | -7.412% |
| CN(Cc1cnccn1)C(=O)c1ccc(CSc2nnc[nH]2)o1 |  | -8.183% |
| CN(Cc1ccccc1)C1(C(=O)O)Cc2ccccc2C1 |  | -0.5507% |
| Cc1cnccc1NCCNC(=O)[C@H]1CCC[C@H](O)C1 | -11.82% |  |
| Cc1cc(C(=O)NCc2cccn2C)nn1C |  | 1.66% |
| Cn1ccc2ccc(NS(=O)(=O)C3CC3)cc2c1=O | 65.83% |  |

Reference: ChEMBL document CHEMBL3988442, “University of Dundee, Small-Polar-MMV Screening Library” (2021)
